# Tau fibril ThT: blocks human tau fibril formation measured by thioflavin T; recombinant tau K18 P301L, heparin-induced fibrillization, ThT fluorescence; Potency, µM (highest dose often 57.4 µM), for inactives: at the highest dose activity, negative = inhibition, most hits filed as inhibitors; hit rate 2.1% among 270,000; AID 1460; P10636; further: nearly all actives have a fitted effect of over 55% in size
#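 Fibril formation assay: tau K18 P301L at 15 uM with trace Alexa 594 label, heparin inducer 20 uM, pH 7 sodium acetate buffer, 37 C for 6 hr; endpoint ThT signal.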
# Tau FP inhib: blocks human tau fibril formation measured by polarization | P10636 | K18 P301L tau heparin fibrillization, Alexa594 FP, 6 h | Potency, µM (highest dose often 57.7 µM), for inactives: at the highest dose activity, negative = inhibition, actives largely listed as inhibitors | hit rate 0.39% among 280,000 | AID 1468; further: nearly all actives have a fitted effect of over 55% in size
#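 Quantitative HTS format: compounds meet 15 uM recombinant K18 P301L tau and Alexa 594-tau tracer in 100 mM sodium acetate pH 7; 20 uM heparin triggers fibrillization at 37 C over 6 hr; FP gives the signal.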
# TexasRed fluor: alters Texas Red total fluorescence, flagging assay interference; TRb/SRC2 Texas Red total fluorescence interference; Potency, µM (series often up to 106 µM), without a hit: top-dose fluorescence change, negative = quenching; hit rate 0.29% among 280,000; AID 1479; active means well fitted curve in either direction with a large enough effect; inconclusive means small, poorly fitted or top-dose-only effect
#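 Flags fluorescent or light-absorbing compounds by total fluorescence, S + 2P, at 555 nm excitation and 632 nm emission. Mixture: 20 nM Texas Red SRC2 peptide, 0.6 uM human TRb LBD, 1 uM T3, 5% DMSO; compound exposure 5 h at ambient temperature.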
# Tau fluor counter: counter-screen for tau fibril formation inhibitors; tau K18 P301L Alexa594 fluorescence, heparin fibrillization; Potency, µM (series often up to 57.7 µM), for the others: at the highest dose activity change, negative = decrease; hit rate 0.93% among 280,000; AID 1463; further: nearly all actives have a fitted effect of over 55% in size
#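 Human tau K18 P301L (15 uM unlabeled, 0.24 uM Alexa 594-labeled) in 100 mM sodium acetate pH 7 with 20 uM heparin, 6 hr at 37 C. ThT 30 uM added, 1 hr ambient; Alexa 594 FP and total fluorescence read at 555/632 nm.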
# TRb-SRC2 inh: TRbeta-SRC2 interaction inhibition; P10828; TRbeta-SRC2 peptide binding, fluorescence polarization; receptor liganded with 1 µM T3; Potency, µM (top dose mostly 106 µM), for the others: at the highest dose activity change, negative = inhibition, usual class: inhibitors; hit rate 0.065% among 280,000;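 further: plate controls were bound peptide for no effect and peptide without receptor for full effect; nearly all actives have a fitted effect of over 50% in size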
# Target sequence (P10828 whole entry, looked up): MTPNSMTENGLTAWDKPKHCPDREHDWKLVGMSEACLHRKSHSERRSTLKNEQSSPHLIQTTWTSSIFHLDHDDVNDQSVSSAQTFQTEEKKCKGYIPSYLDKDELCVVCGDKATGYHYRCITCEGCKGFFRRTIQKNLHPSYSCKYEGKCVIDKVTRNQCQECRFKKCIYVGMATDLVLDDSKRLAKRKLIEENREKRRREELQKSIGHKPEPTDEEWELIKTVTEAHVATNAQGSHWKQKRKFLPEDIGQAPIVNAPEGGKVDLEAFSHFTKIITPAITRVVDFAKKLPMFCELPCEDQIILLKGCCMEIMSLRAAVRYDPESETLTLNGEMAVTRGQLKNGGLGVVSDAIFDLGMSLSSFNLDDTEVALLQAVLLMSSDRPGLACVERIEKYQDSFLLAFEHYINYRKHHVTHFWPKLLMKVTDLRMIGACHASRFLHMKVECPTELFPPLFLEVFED
#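 A fluorescence polarization screen tested compounds at multiple concentrations against complex formation between 0.6 uM TRb ligand-binding domain and 20 nM Texas Red SRC2 peptide, with 1 uM T3 present; readout after 5 hr.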
# Active calls of the source: *; ? = inconclusive; / = not tested or not shown; [ ] = remark or other dose. Sampled rows, rich in hits. Any-hit rate of the full collection: about 3%. Unless noted, the call rests on the fitted dose curve; in most records, active means well fitted curve in the direction sought with a large enough effect; inconclusive means small, poorly fitted or top-dose-only effect, or another doubt; inactive means no such curve, though single readings can be large; an effect the other way counts as inactive or inconclusive. Unless noted, on the % scale 0 is the no-effect control and ±100 the full control effect; potency means the concentration at half of the fitted maximal effect.
SMILES,Tau fibril ThT,Tau FP inhib,TexasRed fluor,Tau fluor counter,TRb-SRC2 inh
CC1(c2ccccc2)CC(C)(C)N2C(=O)C3(C(C#N)=C(N)Oc4cc(O)ccc43)c3cccc1c32 (stereo unspecified),-19.4%,25.1µM*,-1.1%,?,-11.2%
CCCc1cc(N2CCN(c3ccccc3F)CC2)n2cnnc2n1,-0.2%,6.6%,-0.1%,6.4%,-1.6%
CCCC[n+]1ccn(C2=C([O-])c3ccccc3C(=O)/C2=N\S(=O)(=O)c2ccc(Cl)cc2)c1,11.2µM*,?,-2.5%,?,-1.9%
Cc1nc(NC(=O)CC(C)C)sc1-c1csc(Nc2ccc(Cl)cc2Cl)n1,?,8.8%,-0.5%,22.4µM*[quencher],-20.0%
CCCCN(CCCC)CCCC,/,/,-2.5%[201 µM],/,0.0%[201 µM]
CO[C@H]1COC(=O)[C@@H](CCSC)NC(=O)C/C=C\[C@@H](C)COC(=O)[C@@H](OCc2ccccc2)/C=C\[C@@H]1C,-2.2%[11.5 µM],-2.9%[11.6 µM],0.7%[11.2 µM],-1.9%[11.6 µM],-4.4%[11.2 µM]
CCOC(=O)c1c(C)[nH]c(C=Nc2ccc(OC)cc2)c1O,?,8.2%,-2.2%,-25.4%,-9.3%
O=C(O)c1ccc(NC2=C/C(=N/S(=O)(=O)c3ccccc3)c3ccccc3C2=O)cc1,14.1µM*,?,-9.4%,?,?
CCOC(=O)c1cccc(NC(=O)NCc2ccc3c(c2)CCN3C(=O)CC)c1,?,?,-4.9%,17.8µM*[quencher],6.2%
COc1cc(CN(C(=O)COc2ccc(Cl)cc2)c2ccccn2)cc(OC)c1OC,4.3%,6.6%,?,8.6%,-17.6%
O=C(Nc1cc(Cl)cc(Cl)c1)c1ccc(F)c(S(=O)(=O)NC2CCCC2)c1,1.4%,10µM*,-3.0%,?,12.2%
CCCOc1ccc(C(=O)Nc2cccc(-c3nc4ccccc4[nH]3)c2)cc1,?,25.1µM*,0.8%,10µM*[quencher],10.1%
COc1ccc(-c2nn(C)c3sc(C(=O)Nc4cccc(F)c4)cc23)cc1OC,-6.0%,12.6µM*,-1.8%,?,-1.9%
Cc1cccc(C)c1NC(=O)CSc1nnc(-c2ccco2)c(-c2ccco2)n1,25.1µM*,?,?,?,9.9%
O=S(=O)(Nc1ccc(Cl)cc1)c1ccc(NS(=O)(=O)c2ccc3c(c2)OCCO3)cc1,13.9%,14.1µM*,-2.8%,?,9.0%
COC(=O)N1[C@H](Cc2ccccc2)C=C[C@]1(C)C(=O)NCc1ccc(N(C)C)cc1,-6.6%,10.8%,-3.8%,-10.6%,9.4%
CC(=O)C1=C(C)OC2(O)c3ccccc3C(=O)C12O (stereo unspecified),2.24µM*,?,2.2%,-12.6%,-20.6%
O=C(Nc1cccc(F)c1F)C1CCN(c2ncccn2)CC1,-8.1%,2.3%,-2.0%,-6.8%,6.1%
C=Cc1c(C)/c2[n-]/c1=C\c1[n-]c(c(CC)c1C)/C=c1\[n-]c3c(c1C)C(=O)C(C(=O)[O-])C=3c1[n-]c(c(C)c1CCC(=O)[O-])\C=2.[Cu].[Na+].[Na+] (stereo unspecified),14.1µM*,20µM*,25.1µM*[quencher],11.2µM*[quencher],44.7µM*
Cc1ccc2oc(-c3ccccc3C(=O)O)cc(=O)c2c1,-5.8%,2.0%,-2.0%,6.2%,-17.0%
CC1CCC2C(=O)N3C(CCC(C)[C@H]3c3cccc(N4CCCC4=O)c3)C(=O)N2C1c1cccc(N2CCCC2=O)c1 (stereo partly specified),-15.9%[11.5 µM],-5.6%[11.6 µM],-42.3%[11.2 µM],-19.2%[11.6 µM],0.6%[11.2 µM]
COC(=O)CCc1sc(NC2CCCCC2)nc1-c1ccc(OC)cc1,?,-3.8%,-1.5%,-15.6%,5.2%
C[C@@H]1C=CCC(=O)OC[C@H](C)C(=O)OC[C@H]2O[C@H]1C=C[C@@H]2O,-13.3%[11.5 µM],-14.7%[11.6 µM],-2.9%[11.2 µM],-19.3%[11.6 µM],-1.6%[11.2 µM]
CC(=O)N1CCN(c2ccc(NCc3ccc(F)cc3)cc2)CC1,25.1µM*,?,10.1%,?,-9.6%
CCN(CC)c1ccc(C(=C2C=CC(=[N+](CC)Cc3cccc(S(=O)(=O)[O-])c3)C=C2)c2ccc(N(CC)Cc3cccc(S(=O)(=O)O)c3)cc2)cc1,/,/,11.2µM*[fluorescent],/,11.2µM*
COc1ccccc1NC(=O)CSc1nc(-c2ccccc2F)nc2cc(=O)[nH]n12,-14.8%,-4.3%,-1.6%,-8.3%,-5.9%
CN1CCc2c(sc3c2C(=O)NC(c2ccc(C(C)(C)C)cc2)N3)C1 (stereo unspecified),15.8µM*,?,20.1%,-19.8%,-6.0%
